# PLK1 PBD inh: PLK1 (human) polo-box domain binding inhibition; P53350; Plk1 PBD binding of FITC phosphopeptide, fluorescence polarization; Potency, µM, for the others: max response, negative = inhibition, hits mostly inhibitors; hit rate 2.8% among 360,000; note: series mostly up to about 57 µM; % is set by controls: 0 for no effect and ±100 for the full control effect; nearly all actives have a fitted effect of over 65% in size
# Sfp PPTase inh: inhibitors of Bacillus subtilis Sfp phosphopantetheinyl transferase; Q9F4F7; Biochemical Sfp PPTase activity, qHTS; Potency, µM, without a hit: largest response in the series, negative = inhibition, actives largely listed as inhibitors; hit rate 3.5% among 310,000; AID 1490;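 note: the enzyme is Sfp with the accession as filed and its product quenches rhodamine fluorescence; 0% = enzyme reaction without inhibitor and -100% = no enzyme wells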
#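 Fluorescence-quenching assay with 15 nM Sfp, 5 uM rhodamine-CoA and 12.5 uM BHQ-2-labelled ybbR peptide in pH 7.6 Hepes/MgCl2 buffer. Enzyme was pre-incubated with compound for 15 min at room temperature. Rate was taken from the 30-min fluorescence change (525/598 nm).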
# BAZ2B inh: BAZ2B (human) inhibition. AID 504333. Potency, µM (highest dose often 114 µM), inactives show at the top dose activity change, negative = inhibition, hits mostly inhibitors. AlphaScreen BAZ2B-H3K14Ac peptide displacement. hit rate 4.4% among 360,000. Q9UIF8; note: % is set by controls: 0 for no effect and ±100 for the full control effect; nearly all actives have a fitted effect of over 60% in size
#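 AlphaScreen luminescence quantifies BAZ2B engagement of H3K14Ac peptide; the protein and biotinylated peptide are both at 50 nM final, buffer PBS pH 7.4 with 0.01% Tween-20, all steps at room temperature.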
# JMJD2A Tudor: JMJD2A Tudor domain (human) inhibition; Potency, µM (doses to about 114 µM), for the others: at the highest dose activity change, negative = inhibition, usual class: inhibitors; AlphaScreen JMJD2A-Tudor / H3K4me3 peptide binding; O75164; hit rate 4.4% among 390,000; note: % is set by controls: 0 for no effect and ±100 for the full control effect; nearly all actives have a fitted effect of over 50% in size
# Target sequence (O75164 whole entry, looked up, the tested form may be a part): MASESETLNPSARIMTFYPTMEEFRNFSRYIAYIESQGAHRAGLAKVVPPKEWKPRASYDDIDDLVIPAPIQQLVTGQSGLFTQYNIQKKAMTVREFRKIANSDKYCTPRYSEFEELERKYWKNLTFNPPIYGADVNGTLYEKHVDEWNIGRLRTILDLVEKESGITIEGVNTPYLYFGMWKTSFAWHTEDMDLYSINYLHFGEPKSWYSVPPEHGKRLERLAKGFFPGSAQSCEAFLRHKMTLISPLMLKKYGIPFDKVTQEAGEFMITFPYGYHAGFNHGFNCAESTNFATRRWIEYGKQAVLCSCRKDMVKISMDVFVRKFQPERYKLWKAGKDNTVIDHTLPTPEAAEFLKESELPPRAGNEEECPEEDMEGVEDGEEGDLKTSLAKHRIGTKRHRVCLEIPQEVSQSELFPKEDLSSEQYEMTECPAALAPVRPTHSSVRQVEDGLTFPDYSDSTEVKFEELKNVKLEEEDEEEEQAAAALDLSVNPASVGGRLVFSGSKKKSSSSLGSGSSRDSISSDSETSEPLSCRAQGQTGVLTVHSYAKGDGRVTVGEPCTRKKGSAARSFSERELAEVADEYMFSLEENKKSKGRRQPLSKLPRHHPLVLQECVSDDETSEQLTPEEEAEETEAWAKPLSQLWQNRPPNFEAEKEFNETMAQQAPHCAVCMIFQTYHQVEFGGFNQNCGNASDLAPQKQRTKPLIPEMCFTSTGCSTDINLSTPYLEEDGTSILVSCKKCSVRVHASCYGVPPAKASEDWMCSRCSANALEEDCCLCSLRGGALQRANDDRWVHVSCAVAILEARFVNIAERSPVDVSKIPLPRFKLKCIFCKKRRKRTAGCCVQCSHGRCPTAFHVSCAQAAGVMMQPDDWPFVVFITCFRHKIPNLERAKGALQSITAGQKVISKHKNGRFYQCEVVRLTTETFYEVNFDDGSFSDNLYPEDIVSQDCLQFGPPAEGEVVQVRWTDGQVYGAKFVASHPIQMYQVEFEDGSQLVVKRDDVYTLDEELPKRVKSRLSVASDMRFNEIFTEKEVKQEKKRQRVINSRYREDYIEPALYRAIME
# G9a inh: inhibitors of human histone lysine methyltransferase G9a. Q96KQ7. G9a H3K9 monomethylation, AlphaScreen, 2 h. Potency, µM (highest dose often 102 µM), for inactives: at the top dose activity, negative = inhibition, actives largely listed as inhibitors. hit rate 8.8% among 350,000. AID 504332; note: % is set by controls: 0 for no effect and ±100 for the full control effect; nearly all actives have a fitted effect of over 75% in size
#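 AlphaScreen read-out: biotin-H3K9 peptide (500 nM) methylation by 20 nM enzyme with 20 uM SAM, 2 h at room temperature after 15 min compound preincubation; anti-monomethyl H3K9 antibody plus donor/acceptor beads, 10 min dark.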
# HP1b binding inh: HP1-beta chromodomain-methylated histone interaction inhibition. AlphaScreen HP1-beta / biotin-H3K9me3 peptide binding. Potency, µM (doses to about 114 µM), without a hit: top-dose activity change, negative = inhibition, hits mostly inhibitors. hit rate 0.56% among 390,000. P83916; note: nearly all actives have a fitted effect of over 70% in size
#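 AlphaScreen: HP1-beta (50 nM) preformed 30 min with biotin-H3(1-18)K9me3 peptide (50 nM) in PBS pH 7.4, 0.01% Tween-20. Compound added for 30 min at RT, then streptavidin donor/nickel chelate acceptor beads (10 ug/mL) for 30 min.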
# Numbers without * were called inactive; ? = inconclusive; · = no result shown; ! = a repeat was not active; [ ] = remark or other dose. Shown are actives, neighbours in structure and some others; about 12% of the full set was active somewhere. Calls come from the whole dose curve; as a rule, active = well fitted curve in the direction sought with a large enough effect; inconclusive = small, poorly fitted or top-dose-only effect, or another doubt; inactive = no such curve, though single readings can be large; an effect the other way counts as inactive or inconclusive. Potency is the fitted concentration of half-maximal effect.
SMILES,PLK1 PBD inh,Sfp PPTase inh,BAZ2B inh,JMJD2A Tudor,G9a inh,HP1b binding inh
CC1CCN(C(=O)COC(=O)c2cn(C)c3ccccc23)CC1,-12%,·,2%,-13%,-7%[12.7 µM],38%
O=C(CN1C(=O)S/C(=C\C=C\c2ccccc2)C1=O)Nc1ccccc1C(=O)O,19µM*,-4%,-33%,-18%,?,-3%[57 µM]
O=C(N/N=C/c1c(O)n(Cc2ccc(F)cc2)c(=S)[nH]c1=O)c1ccncc1,-23%,-16%,79µM*,100µM*,·,13%
CC(C)CN1CC[C@@]2(CCCN(C(=O)Oc3ccccc3)C2)C1,·,-4%,·,·,6%[12.7 µM],·
CCCn1cc2c3c(cccc31)C1CC(C)CN(C)C1C2 (configuration not stated),·,10%,-25%,·,?,·
CC(C)[C@]1(NC(=O)[C@@H]2C=C3c4cccc5[nH]cc(c45)C[C@H]3N(C)C2)O[C@@]2(O)C3CCCN3C(=O)[C@H](Cc3ccccc3)N2C1=O (some centres not stated),·,-13%,·,·,·,·
CCOC(=O)c1ccccc1C(=O)OCC,-19%,7%,·,-6%,18%[59 µM],55%
N#CC(C#N)=NNc1ccc(S(=O)(=O)N2CCCC2)cc1,-10%,-5%,?,?,?,?
CC(=O)Nc1cc([As](=O)(O)O)ccc1O,-10%,-12%,-37%,-20%,-2%[59 µM],17%
CCn1c(O)c(/C=N/NC(=O)c2ccncc2)c(=O)[nH]c1=S,-3%,-6%,35µM*,71µM*,-22%[59 µM],48%
CCCN1CCC[C@@H]2Cc3n[nH]cc3C[C@H]21,·,·,·,·,22%[12.7 µM],·
Cc1ccc2c(c1)C1C[N+](C)(CC(=O)c3ccc(Cl)cc3Cl)CCC1N2C(=O)c1ccc(F)cc1 (configuration not stated),?,·,·,16µM*,·,?
O=c1[nH]c(=S)n(Cc2ccc(F)cc2)c(O)c1C=NCCCn1ccnc1,-10%,13%,-26%,-21%,-29%,14%
CCCCn1c(O)c(/C=N/NC(=O)c2ccncc2)c(=O)[nH]c1=O,5%,-5%,?,?,·,41%
CCC(C)n1c(O)c(/C=N/NC(=O)c2ccncc2)c(=O)[nH]c1=S (configuration not stated),-9%,11%,56µM*,?,22%[59 µM],48%
COC(=O)c1ccc(N2C(=O)CC(N3CCC(O)(c4ccc(Br)cc4)CC3)C2=O)cc1 (configuration not stated),0%,7%,4%,-9%,11µM*,49%
C[C@@]12CC[C@H](O)C[C@@H]1CC[C@H]1[C@@H]2C[C@@H](O)[C@]2(C)[C@@H](C3=CC(=O)OC3)CC[C@]12O,·,-5%,·,·,10%[21.5 µM],·
O=C(OCC(=O)N1CCOCC1)c1ccc[nH]c1=O,-8%,2%,·,18µM*,20µM*,-4%
CC(=O)Nc1cc(Cl)c(N=Cc2ccc(O)cc2O)cc1Cl,-10%,-17%,-36%,-6%,56µM*,33%
CC(O)C(C)OC(=O)[C@@H]1C[C@@H]2c3cccc4c3c(cn4C(C)C)C[C@H]2N(C)C1 (some centres not stated),·,?,·,·,45µM*!,·
O=C(O)c1nn(Cc2ccc(Cl)c(Cl)c2)c2ccccc12,·,8%,·,·,·,·
Cc1ccc(C[N+](C)(C)C)o1,·,-1%,·,·,2%[59 µM],·
OC12C3C4CC5C6C4C1C6C(C53)N2CCc1cccc(F)c1 (configuration not stated),·,7%,·,·,·,·
CCCN1CCC[C@@H]2Cc3nc(N)ncc3C[C@H]21,-6%,·,·,-30%,11µM*!,24%
CN(C)CCN(Cc1ccccc1)c1ccnc(N(C)C)c1C#N,-12%,-16%,?,63µM*,7.9µM*,?
SMILES,PLK1 PBD inh,Sfp PPTase inh,BAZ2B inh,JMJD2A Tudor,G9a inh,HP1b binding inh
CN1C(=O)[C@]23CC4=CC=C[C@H](O)[C@H]4N2C(=O)[C@@]1(CO)SS3,·,2.5µM*,·,·,·,·
C#CCOCCOCCOCCNc1nc(N2CCN(C(=O)CCCCCCCCCCNC(=O)[C@H]([C@@H](C)CC)n3cc(CCCCN=C(N)N)nn3)CC2)nc(N2CCN(C(=O)CCCCCCCCCCNC(=O)[C@H](CO)n3cc(CCCCCN)nn3)CC2)n1,-11%,·,50µM*,56µM*,-8%[2.33 µM],?
C#C[C@]1(O)CCC2C3CCC4=C/C(=N/OCC(=O)NC(C)C(=O)NC(CCSC)C(=O)O)CC[C@]4(C)C3CC[C@@]21C (some centres not stated),?,-23%,2%,-17%,56µM*,45%
COC1=CC(=O)O[C@@H](/C=C\c2ccccc2)C1,·,12%,·,·,29%[21.5 µM],·
N#CC(C#N)=NNc1ccc(OC(F)(F)F)cc1,·,?,·,·,10µM*,·
CC[N+](C)(C)c1cccc(O)c1,3%,8%,5%,-1%,-12%[59 µM],36%
O=C(NC1CN2CCC1CC2)c1ccc(-c2ccc([N+](=O)[O-])cc2)o1 (configuration not stated),-21%,56µM*,-30%,-27%,?,-2%
N#CC1=C(N)Oc2c(c(=O)oc3ccccc23)C1c1ccc([N+](=O)[O-])o1 (configuration not stated),21µM*,?,?,-35%,·,-10%
c1ccc(C[C@@H](c2ccccc2)N2CCCCC2)cc1,·,-2%,·,·,·,·
CCOC(=O)c1sc(=NC(=O)c2ccc(C)c(C)c2)n(C)c1C,27µM*,19%,-5%,20µM*,11%[59 µM],-10%
O=C(Cc1ccccc1)Oc1coc(CSc2ncccn2)cc1=O,-8%,1%,·,14µM*,-7%,18%
CCCN1CCC[C@@H]2Cc3[nH]ncc3C[C@H]21,-12%,-2%,·,-23%,25µM*!,8%
C[C@]12CC[C@H]3C(=CCc4cc(O)ccc43)[C@@H]1CCC2=O,-18%,-7%,1%,-22%,-18%[59 µM],26%
CCCC[C@@H](C)[C@@H](OC(=O)C[C@@H](CC(=O)O)C(=O)O)[C@H](C[C@@H](C)C[C@H](O)CCCC[C@@H](O)C[C@H](O)[C@H](C)N)OC(=O)C[C@H](CC(=O)O)C(=O)O,·,33%,·,·,18%[59 µM],·
COc1cccc(C(=O)c2cn(CC(=O)Nc3cc(Cl)c(OC)cc3OC)c3nc(C)ccc3c2=O)c1,·,·,5%,-15%,8%[59 µM],79%
CNC(=O)Oc1ccc2c(c1)[C@@]1(C)CCN(C)C1N2C (some centres not stated),·,?,·,·,3%[2.33 µM],·
CC(=O)[C@@H]1CC[C@H]2[C@@H]3CC[C@@H]4CC(=O)CC[C@]4(C)[C@H]3CC[C@]12C,·,8%,·,·,26%[59 µM],·
Cc1ccccc1NC(=O)CCl,-6%,15%,0%,-9%,5%,36%
CCC(C)n1c(O)c(/C=N/Nc2ccccc2)c(=O)[nH]c1=S (configuration not stated),-10%,45µM*,?,?,1.1µM*,6%
